GIRK2 act: activators of NPY4-receptor-primed GIRK2 channels, summary, cell-based, HEK293, thallium flux | 34,000 tested, under 10 active | G protein-activated inward rectifier potassium channel 2 (Homo sapiens), P48051 | HEK293 GIRK2/NPY4 cells, thallium flux fluorescence | activation (% efficacy), % for hits at 37.5 µM;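 active means primary screen hit, no activity in plain HEK293 cells, and in GIRK2-only cells above 5% efficacy rising with concentration; inactive means the rest, including fluorescent compounds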;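 further: efficacy is normalized control-subtracted fluorescence 15 s after thallium addition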
Target sequence (P48051 whole entry, looked up): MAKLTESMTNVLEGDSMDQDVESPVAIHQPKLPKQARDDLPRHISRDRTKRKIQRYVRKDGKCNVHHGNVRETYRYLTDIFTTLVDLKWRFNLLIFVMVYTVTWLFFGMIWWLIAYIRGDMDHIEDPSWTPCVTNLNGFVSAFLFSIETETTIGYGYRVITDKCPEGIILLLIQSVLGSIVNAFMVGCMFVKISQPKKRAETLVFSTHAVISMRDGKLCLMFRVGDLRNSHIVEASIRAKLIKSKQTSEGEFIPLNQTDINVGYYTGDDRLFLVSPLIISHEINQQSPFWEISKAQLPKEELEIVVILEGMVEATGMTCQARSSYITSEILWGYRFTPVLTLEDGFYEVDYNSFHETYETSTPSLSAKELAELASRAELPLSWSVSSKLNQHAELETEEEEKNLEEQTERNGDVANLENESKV
GluA2 TARP mod: modulators of GluA2-stargazin AMPA receptor complexes, primary screen, cell-based, membrane potential dye | HEK293 GluA2+stargazin, membrane potential dye (FDSS), glutamate EC50; hits were called plate by plate, in both directions | hit rate 3.5% among 40,000 | calls only at 30 µM;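 active means any of four per-well response measures lying three or more SD from its plate-wide compound average, in either direction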
Active calls of the source: *; i = inactive; / = no result shown; + = active, no number. The sample as a whole holds a higher share of hits than the screen did.

SMILES | GIRK2 act | GluA2 TARP mod
CC(=O)c1ccc(S(=O)(=O)Nc2cccc(-c3csc4nc(C)cc(=O)n34)c2)cc1 | i | i
COc1ccccc1-c1cnn2c(NCCc3ccccc3)cc(C)nc12 | i | +
COc1ccc(CNC(=O)C(=O)Nc2ccc3c(c2)N(C(=O)C(C)C)CCC3)cc1 | i | i
COc1ccc(C)c2sc(N(Cc3ccncc3)C(=O)/C=C/c3ccc([N+](=O)[O-])cc3)nc12 | i | +
Cc1ccc(-c2csc(NC(=O)C3CCCCN3S(=O)(=O)c3cccs3)n2)cc1 (stereo not given) | / | i
CS(=O)(=O)N1CCCCC1C(=O)N1CCc2ccccc2C1 (stereo not given) | i | i
COc1cc(OC)cc(C(=O)NCC2(c3ccccc3)CCOCC2)c1 | i | i
Cc1n[nH]c(C)c1S(=O)(=O)N1CCC(Cn2c(C)nc3ccccc32)CC1 | i | i
Cc1ccc(S(=O)(=O)NCC2CCN(C)CC2)c(C)c1 | i | i
Cc1nnsc1C(=O)Nc1ccc2c(c1)CC(=O)N2C | i | +
CCN(c1ccccc1)C1SC(=O)N(c2ccc(F)cc2)C1=O (stereo not given) | i | i
CS(=O)(=O)N1CCC(CNC(=O)c2cccc(Cl)c2)CC1 | i | i
COc1ccc(S(=O)(=O)NCC(O)c2ccc(C(F)(F)F)cc2)cc1Cl (stereo not given) | / | +
O=C(NCCn1ncc2c(N3CCCC3)ncnc21)c1cc(-c2ccccc2)on1 | / | i
O=C(Nc1nnc(Cc2cccs2)o1)c1cc2ccccc2oc1=O | i | +
CC1CC(=O)Nc2c1c(NC(=O)C1(c3ccc(Cl)cc3)CCCC1)nn2C (stereo not given) | i | i
O=C(NCCOc1ccc2nnc(-c3ccccc3)n2n1)Nc1cccs1 | i | +
Cc1ccc(C(=O)N2CCCc3ccccc32)cc1S(=O)(=O)N1CCOCC1 | / | +
Cc1ccc(-n2nnc(C(=O)Nc3nccs3)c2C)cc1Cl | i | i
Cc1cc(C)n(-c2cc(NCCNS(=O)(=O)c3ccc4nc(C)sc4c3)ncn2)n1 | / | i
CCOc1ccc2nc(N(CCN3CCOCC3)C(=O)c3ccnn3C)sc2c1 | i | i
Cc1onc(-c2ccccc2Cl)c1C(=O)Nc1ccc(CC(=O)N2CCOCC2)cc1 | i | i
Cc1cc(N2CCC(Cc3ccccc3)CC2)nc(-n2cc([N+](=O)[O-])cn2)n1 | i | i
COc1ccccc1NC(=O)c1ccc(S(=O)(=O)N(C)C2CCCCC2)cc1 | / | i
COc1cc(/C=C2\SC(=S)N(c3cccc(C)c3C)C2=O)ccc1O | / | +
SMILES | GIRK2 act | GluA2 TARP mod
COc1ccc(CC(=O)NCCNc2ccc(Nc3cc(C)ccn3)nn2)cc1 | i | i
Cc1sc(NC(=O)c2ccc(S(=O)(=O)C(C)C)cc2)c(C#N)c1C | i | i
CC1Cc2cc(-c3cc(CC(=O)NCC4CCCO4)no3)ccc2O1 (stereo not given) | i | i
CNc1nc2c(c(=O)n(Cc3ccccc3)c(=O)n2C)n1C(C)C | i | i
COCCn1c(N)c(S(=O)(=O)c2cccc(Cl)c2)c2nc3ccccc3nc21 | i | +
Cc1noc(C2CN(S(=O)(=O)c3cccs3)C2)n1 | i | i
COc1ccc(OC)c(-c2ccc(=O)n(Cc3ccc([N+](=O)[O-])cc3)n2)c1 | i | +
O=C(Nc1ccc(S(=O)(=O)NC2CCCCC2)cc1)C1CCCO1 (stereo not given) | i | +
Cc1c(C)n2c3c(=O)n(CC(N)=O)c(=O)n(C)c3nc2n1C(C)C | i | i
O=C(Nc1ccc2c(c1)OCO2)c1ccc(=O)n(Cc2ccccc2Cl)c1 | i | i
Cn1c(=O)c2c(nc(CN3CCN(c4ccc(F)cc4)CC3)n2CC(=O)C(C)(C)C)n(C)c1=O | i | i
CN1CC(c2nc3ccccc3n2Cc2ccccc2F)CC1=O (stereo not given) | / | i
CS(=O)(=O)N1CCCC(C(=O)N(Cc2ccccc2)Cc2ccccc2)C1 (stereo not given) | i | i
COc1ccc2nc(-c3ccc(C)c(NS(=O)(=O)c4ccc(C)s4)c3)cn2n1 | i | +
COc1ccc(F)cc1CN1CCN(c2cc(C)nc3c4c(C)cc(C)nc4nn23)CC1 | i | +
COc1ccccc1NC(=O)c1cc(S(=O)(=O)N2CCC(C)CC2)ccc1F | / | i
CCN(CC)CCn1c(C)cn2c3c(=O)n(CCc4ccccc4)c(=O)n(C)c3nc12 | i | +
COc1ccc(-c2nnc(NC(C)=O)o2)c(OC)c1 | / | +
COc1ccccc1CNC(=O)CC1CCCCN1S(=O)(=O)c1ccc(Cl)cc1 (stereo not given) | / | i
COc1ccccc1C(=O)Nc1nnc(-c2ccc(Br)s2)o1 | i | /
CCOc1ccc(S(=O)(=O)NCCOc2ccc(-c3ccccc3)nn2)cc1 | i | +
CN(C)S(=O)(=O)c1ccc(C(=O)NCC(O)c2ccc(C(F)(F)F)cc2)cc1 (stereo not given) | i | /
COc1ccc(NC(=O)Cn2cc(OC)c(=O)cc2CSc2nnnn2C)cc1OC | i | +
O=c1c(O)c(-c2ccccc2)oc2ccccc12 | / | i
CC(C)(C)c1cc(NC(=O)CCSc2ccccc2)n(CCO)n1 | i | +
SMILES | GIRK2 act | GluA2 TARP mod
COc1ccc(Br)c(C(=O)Nc2ccc3c(c2)N(C(=O)c2cccs2)CC3)c1 | i | i
O=C(Cn1ccc2ccn(Cc3ccccc3F)c2c1=O)Nc1ccc2c(c1)OCCO2 | i | /
CC(C)C(=O)Nc1ccc(C(=O)NCCNC(=O)C(c2ccccc2)c2ccccc2)cc1 | i | i
CC(C)S(=O)(=O)c1ccc(CC(=O)Nc2cc(-c3cccs3)nn2CCO)cc1 | i | i
COc1cc(NC(=O)NCc2cccs2)ccc1N1CCCCC1=O | i | i
COCCn1c(SCc2ccc(C(F)(F)F)cc2)nnc1-c1cn(C)nc1OC | i | +
O=C(Cc1cc(-c2ccco2)on1)NCCCn1ccnc1 | i | i
Cn1c(SCc2nc(-c3ccc4c(c3)OCO4)no2)nc2ccsc2c1=O | i | i
Cc1cc(C(=O)Nc2nnc(-c3cc(C)n(C)n3)o2)nn1C | i | +
O=C(Nc1ccc(CC(=O)N2CCC(O)CC2)cc1)c1cc(-c2ccco2)on1 | i | /
Cc1cc(-c2nnc(NC(=O)c3cccc(C(F)(F)F)c3)o2)nn1C | i | i
O=C(Nc1ccc(Br)cc1)c1nc[nH]c1C(=O)Nc1ccc(Cl)cc1 | / | i
Cn1c(=O)c2c(nc3n2CC(c2ccc(F)cc2)=NN3CC(=O)O)n(C)c1=O | / | i
COc1ccc(-c2ccc(=O)n(Cc3cc(C)ccc3C)n2)cc1 | i | +
O=C(NC1(c2nc(-c3cnccn3)no2)CCCCC1)c1cnccn1 | i | i
Cn1cccc1C(CNS(=O)(=O)c1ccccc1)N1CCCC1 (stereo not given) | i | i
CCCCN1CC(c2nc3ccccc3n2CCOc2ccccc2)CC1=O (stereo not given) | / | i
COc1cccc2cc(-c3nnc(NC(C)=O)o3)oc12 | / | i
NC(=O)C1CCN(C(=O)CCCn2nc(-c3cccs3)ccc2=O)CC1 | i | /
